# Laboratory results published in publication PMC11208138.
# Columns and labels:
# Assay in all cases: cross-link between two proteins; cross-linking mass spectrometry
# [1] = target: PHD finger-like domain-containing protein 5A (UniProt Q7RTV0)
# [2] = target: Small nuclear ribonucleoprotein Sm D2 (UniProt P62316)
# [3] = target: Splicing factor 3B subunit 5 (UniProt Q9BWJ5)
# THO complex subunit 4 = THO complex subunit 4 (UniProt Q86V81)
# Chain of Small nuclear ribonucleoprotein F, P62306 (P62306 whole entry): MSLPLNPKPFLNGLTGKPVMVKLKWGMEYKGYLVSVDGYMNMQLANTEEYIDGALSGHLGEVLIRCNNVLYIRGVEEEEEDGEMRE
# Chain of Small nuclear ribonucleoprotein Sm D2 (P62316 whole entry): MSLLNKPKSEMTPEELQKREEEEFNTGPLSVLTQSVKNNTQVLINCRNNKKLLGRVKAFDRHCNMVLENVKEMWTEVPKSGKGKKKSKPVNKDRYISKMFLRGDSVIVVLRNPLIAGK
# Chain of Splicing factor 3B subunit 5 (Q9BWJ5 whole entry): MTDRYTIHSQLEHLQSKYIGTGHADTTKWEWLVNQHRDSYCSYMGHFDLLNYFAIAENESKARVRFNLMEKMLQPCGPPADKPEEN
# Chain of Splicing factor 3B subunit 1, O75533 (O75533 whole entry): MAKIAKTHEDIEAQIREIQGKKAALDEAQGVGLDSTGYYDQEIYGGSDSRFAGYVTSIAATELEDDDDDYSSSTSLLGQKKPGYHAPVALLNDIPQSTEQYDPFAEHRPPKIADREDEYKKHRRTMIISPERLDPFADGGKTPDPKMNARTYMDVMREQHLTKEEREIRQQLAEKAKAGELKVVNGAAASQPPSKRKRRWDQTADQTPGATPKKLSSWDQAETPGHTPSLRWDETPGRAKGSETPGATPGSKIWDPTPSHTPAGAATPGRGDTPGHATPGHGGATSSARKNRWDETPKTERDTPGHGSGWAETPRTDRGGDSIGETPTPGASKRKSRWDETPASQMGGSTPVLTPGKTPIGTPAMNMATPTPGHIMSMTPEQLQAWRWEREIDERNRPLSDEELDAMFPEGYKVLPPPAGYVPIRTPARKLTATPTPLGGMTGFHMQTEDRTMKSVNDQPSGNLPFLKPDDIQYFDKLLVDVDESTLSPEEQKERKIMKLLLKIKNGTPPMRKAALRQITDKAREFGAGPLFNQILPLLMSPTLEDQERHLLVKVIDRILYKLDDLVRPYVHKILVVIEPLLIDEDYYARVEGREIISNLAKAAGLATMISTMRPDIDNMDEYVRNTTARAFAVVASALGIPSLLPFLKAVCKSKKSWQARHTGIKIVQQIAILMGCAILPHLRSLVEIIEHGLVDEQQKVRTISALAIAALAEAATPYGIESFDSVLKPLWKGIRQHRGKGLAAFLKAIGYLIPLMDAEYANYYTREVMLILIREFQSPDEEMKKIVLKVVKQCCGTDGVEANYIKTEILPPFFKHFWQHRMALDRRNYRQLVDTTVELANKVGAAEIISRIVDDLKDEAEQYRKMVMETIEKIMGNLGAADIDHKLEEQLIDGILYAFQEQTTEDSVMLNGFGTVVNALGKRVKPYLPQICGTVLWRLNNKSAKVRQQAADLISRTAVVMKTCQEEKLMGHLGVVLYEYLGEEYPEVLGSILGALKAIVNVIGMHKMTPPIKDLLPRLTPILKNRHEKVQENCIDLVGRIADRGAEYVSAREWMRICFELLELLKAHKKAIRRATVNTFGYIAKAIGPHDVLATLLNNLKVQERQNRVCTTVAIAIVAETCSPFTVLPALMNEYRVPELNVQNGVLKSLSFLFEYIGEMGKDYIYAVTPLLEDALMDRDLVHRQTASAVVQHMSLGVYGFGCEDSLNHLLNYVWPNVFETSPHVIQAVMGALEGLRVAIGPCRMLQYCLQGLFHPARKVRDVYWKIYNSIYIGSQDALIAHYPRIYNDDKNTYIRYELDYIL
# Chain of PHD finger-like domain-containing protein 5A (Q7RTV0 whole entry, the tested form may be a part): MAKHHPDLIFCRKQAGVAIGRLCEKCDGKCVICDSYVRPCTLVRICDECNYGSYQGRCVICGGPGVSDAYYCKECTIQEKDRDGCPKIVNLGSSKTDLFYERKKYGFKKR
# Chain of PHD finger-like domain-containing protein 5A, Q7RTV0 (Q7RTV0 whole entry, the tested form may be a part): as above
substance,measurement,setting,value
"Splicing factor 3B subunit 1, O75533",listed as a hit,[1],yes
"Small nuclear ribonucleoprotein F, P62306",listed as a hit,[2],yes
"PHD finger-like domain-containing protein 5A, Q7RTV0",listed as a hit,[3],yes
"Enhancer of rudimentary homolog, P84090",listed as a hit,THO complex subunit 4,yes
